From PubChem
AmpC no deterg: qHTS Inhibitors of AmpC Beta-Lactamase (assay without detergent). P00811. AmpC nitrocefin hydrolysis, absorbance 480 nm, 0.0001% Triton. Potency, µM (titrated, usually from 57.1 µM), without a hit: top-dose activity change, negative = inhibition, most hits filed as inhibitors. 330,000 tested, 0.52% active;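 further: potency means the concentration at half of the fitted maximal effect; plate controls were no compound for no effect and no enzyme for full effect; nearly all actives have a fitted effect of over 20% in size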
Target sequence (P00811 whole entry, looked up): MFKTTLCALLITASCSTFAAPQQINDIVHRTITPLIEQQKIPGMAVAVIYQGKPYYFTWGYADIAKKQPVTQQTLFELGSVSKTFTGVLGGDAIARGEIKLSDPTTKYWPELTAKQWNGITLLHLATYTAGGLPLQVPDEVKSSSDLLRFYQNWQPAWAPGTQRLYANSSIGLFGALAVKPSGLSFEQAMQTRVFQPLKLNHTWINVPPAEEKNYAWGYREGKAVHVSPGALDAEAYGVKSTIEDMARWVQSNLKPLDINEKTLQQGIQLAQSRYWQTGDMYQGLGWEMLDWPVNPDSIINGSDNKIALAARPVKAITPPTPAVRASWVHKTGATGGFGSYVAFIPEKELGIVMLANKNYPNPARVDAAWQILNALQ
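20 mM phosphate pH 7.0 + 0.01% (detergent screen) or 0.0001% Triton X-100; 5.3 nM AmpC reagent; cpd preinc 15 min RT; nitrocefin (800 uM stock) to start; A480 q20 s × 4 min; Activity was normalised to no-enzyme and no-compound control wells.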
HCV inh: qHTS Assay for Inhibitors of Hepatitis C Virus (HCV). AID 651820, 2012. Huh7.5.1 HCVcc-Cre infection, luciferase reporter, 44 h. 340,000 tested, 3.4% active. Potency, µM (series often up to 41.8 µM), for the others: at the top dose activity change, negative = inhibition, hits mostly inhibitors; further: potency means the concentration at half of the fitted maximal effect
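Seed cells (1,000/well) for 4 h; treat with compound and infect with HCVcc-Cre, moi about 0.5. Incubate 44 h, then detect luciferase activity.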
FMDV antiviral: High Throughput Screening for Foot and Mouth Disease Virus Antivirals | FMDV antiviral cell-based qHTS | Potency, µM (highest dose often 57.9 µM), for inactives: at the highest dose activity change, negative = inhibition, actives largely listed as inhibitors | 410,000 tested, 1.2% active | AID 1159524, 2015; calls by dose curve; tested in HEK293T cells; further: read-out not given here; potency means the concentration at half of the fitted maximal effect; nearly all actives have a fitted effect of over 45% in size
HCMV inh: qHTS Assay for inhibitors of the human cytomegalovirus (HCMV). HFF cells, HCMV-luciferase reporter, 72 h; hits give low values. activity change, negative = inhibition, % at 57.5 µM. 410,000 tested, 4.5% active; in the data active means activity change below about -60%; inconclusive means no clear call, values can overlap the other calls; inactive means above about -39%
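Cell-based, HFFs, 1000 cells/well, 16 h 37C; cpds in DMSO + HCMV-luc, MOI 1 PFU/cell; 72 h 37C; OneGlo luminescence after 5 min RT; norm. to buffer vs Salinomycin 10uM.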
AmpC detergent: qHTS Inhibitors of AmpC Beta-Lactamase (assay with detergent). P00811. AmpC hydrolysis of nitrocefin, absorbance 480 nm, 0.01% Triton. Potency, µM (doses to about 114 µM), without a hit: at the top dose activity change, negative = inhibition, hits mostly inhibitors. 370,000 tested, 0.041% active. AID 485294, 2010;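 further: potency means the concentration at half of the fitted maximal effect; 0% = no-compound wells and -100% = no-enzyme wells; nearly all actives have a fitted effect of over 25% in size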
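20 mM phosphate pH 7.0 + 0.01% (detergent screen) or 0.0001% Triton X-100; 5.3 nM AmpC reagent; cpd preinc 15 min RT; nitrocefin (800 uM stock) to start; A480 q20 s × 4 min; Activity was normalised to no-enzyme and no-compound control wells.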
* = called active by the depositor; ? = inconclusive; . = no result shown; [ ] = remark or other dose. In the library only some 7.3% were active in any assay of this set; here they are far more common. Unless noted, the call rests on the fitted dose curve; in most records, active means well fitted curve in the direction sought with a large enough effect; inconclusive means small, poorly fitted or top-dose-only effect, or another doubt; inactive means no such curve, though single readings can be large; an effect the other way counts as inactive or inconclusive. Unless noted, on the % scale 0 is the no-effect control and ±100 the full control effect.

SMILES | AmpC no deterg | HCV inh | FMDV antiviral | HCMV inh | AmpC detergent
COc1ccc(-c2csc3ncnc(NCCCO)c23)cc1 | 13% | ? | ? | -68* | ?
O=C(c1ccc(-c2ccc([N+](=O)[O-])cc2)o1)N1CCN(S(=O)(=O)c2cccs2)CC1 | -21% | 8% | ? | -61* | 4%
O=C(N/N=C/c1c(O)ccc2ccccc12)c1ccc[n+](CCO)c1 | -3% | 11% | -3% | -10 | 3%
COc1ccc2oc(=O)cc(CN3CCN(Cc4ccc(OC)c(OC)c4OC)CC3)c2c1 | 101% | 3.5µM* | -5% | -26 | -3%
COc1ccc(Cc2c(O)nc(SCC(=O)NC(C)(C)C)[nH]c2=O)cc1 | -2% | 6% | 6% | -3 | -7%
c1ccc2c(c1)ccc1[nH]c3c(c12)CCCC3 | . | ? | -3% | 57 | .
COc1cc(CNCCN2CCOCC2)ccc1OCc1ccc(Cl)cc1Cl | 124% | ? | -20% | -85* | 3%
COc1cc(-c2cc3n(C)c(C)c(CCC(=O)NCc4ccccc4)c(=O)n3n2)cc(OC)c1OC | . | . | 1% | 73 | 4%
CN(C)c1ccc(/C=N/N(CCC(=O)NC(C)(C)C)C2=NS(=O)(=O)c3ccccc32)cc1 | 4% | 3% | -17% | -15 | -3%
Nc1nnc2c(n1)CCCC2 | 0.16µM* | 10% | -22% | 55 | -1%
CCOc1cc(-c2ccc(OC(=O)c3ccc(C)cc3)c(OC)c2)cc(=O)c2c(C)oc(C)c12 | . | . | 25µM* | 106 | -6%
Cc1ccc(Cn2c(=N)n(CC(=O)c3ccc([N+](=O)[O-])cc3)c3ccccc32)cc1 | -4% | ? | ? | -92* | -11%
CCCCN(CC)C(=O)c1c[nH]c2ccc(S(=O)(=O)N(C)c3ccc(Cl)cc3)cc2c1=O | . | . | -25% | -9 | 0%
COc1ccc(C(=O)Nc2nc(C)c(C(C)=O)s2)cc1S(=O)(=O)N1CCOCC1 | -16% | -16% | -10% | -92* | 2%
O=C(CCNS(=O)(=O)c1ccc(Cl)cc1)N1CCN(Cc2ccccc2)CC1 | 114% | -13% | -14% | -6 | 6%
N/C(=N\OC(=O)C12CC3CC(CC(C3)C1)C2)c1ccccc1 | -26% | 5µM* | 47% | 65 | 5%
COc1cccc(C(=O)NCCS(=O)(=O)NCc2ccc3c(c2)OCO3)c1 | 35µM* | ? | -1% | -7 | ?
CC(=O)c1c(C)[nH]c(C(=O)COC(=O)c2ccc3c(=O)n4c(nc3c2)CCC4)c1C | -23% | -3% | 4.5µM* | 4 | -3%
COc1ccc(NC(=O)Cn2c(=O)c3ccccc3n3nncc23)c(OC)c1 | . | . | -12% | 6 | 5%
O=Nc1c2cc3ccccc3[nH]c-2c2ccccc12 | . | ? | -22% | 65 | .
Cc1sc(NC(=O)/C=C/c2ccco2)c(C(=O)O)c1C | -20% | 7% | 14% | 24 | 3%
COc1cc(CCC(=O)Nc2ccc(C)c(S(=O)(=O)N(C)C)c2)cc(OC)c1OC | -17% | ? | 28µM* | -4 | -3%
CCn1c2ccc(C)cc2c2nnc(SCCN3CCOCC3)nc21 | 8% | -5% | ? | ? | 6%
CC1CC(C)CN(C(=O)c2cccc(S(=O)(=O)N(C)c3ccccc3)c2)C1 (stereo unspecified) | 70% | 32µM* | 0% | ? | -15%
O=[N+]([O-])c1ccc(/C([O-])=C(/C(=S)NCc2ccco2)[n+]2ccccc2)cc1 | -25%[11.4 µM] | -9% | 18% | -61* | 5%
SMILES | AmpC no deterg | HCV inh | FMDV antiviral | HCMV inh | AmpC detergent
O=C(C1CCOCC1)N1CC(=O)N2[C@H](CO)[C@H](c3ccc(-c4ccccc4F)cc3)[C@@H]2C1 | . | . | . | 9 | .
Cc1ccc2[nH]c3c(c2c1)CCC3=O | -22% | ? | . | 57 | -1%
O=C(Nc1ccc(Cl)c([N+](=O)[O-])c1)Nc1nc2ccccc2s1 | -40% | . | . | . | -8%
CCN(CC)c1ccc(NC(=O)CN2C(=O)CSc3ncccc32)c(C)c1 | 3% | 3.5µM* | ? | -86* | ?
CCc1ccc(CNC(=O)CCCn2ccc3cc(S(=O)(=O)N4CCCC4)ccc32)cc1 | . | . | -32% | -89* | 8%
CCc1c(C)nc2cc(-c3ccc(OC)c(OC)c3)nn2c1N1CCCC1 | 203% | 1.8µM* | . | ? | -8%
COc1cc(/C=N/NC(=O)CSc2cc(C)c(Br)cc2C)ccc1O | -55% | ? | ? | -30 | 2%
CCC(C)NC(=O)CCSc1nc(-c2ccc(OC)cc2)cc(C(F)(F)F)n1 (stereo unspecified) | . | . | -22% | -31 | 23%
Nc1cc(S(=O)(=O)Nc2ccccc2Cl)ccc1N1CCCCC1 | -49% | 6.3µM* | 23% | ? | .
COc1ccccc1C(=O)NCCC(=O)N1CC(=O)Nc2ccccc21 | -25% | 7% | -17% | 54 | -7%
COC(=O)C1CCCCN1C(=O)c1cc(COc2cccc3cnccc23)on1 (stereo unspecified) | 54% | . | . | -92* | 3%
COc1ccc(C(=O)Nc2nnc(C)s2)cc1S(=O)(=O)N1CCOCC1 | -15% | ? | -14% | 12 | 9%
CC1CCN(c2ccc3c(c2)S(=O)(=O)c2cccc(C(=O)NC[C@@H]4CCCO4)c2C3=O)CC1 | 225% | ? | 17% | -94* | .
CCOC(=O)c1nc(Nc2ccc(N3CCOCC3)cc2)c2ccccc2n1 | -5% | -21% | -14% | -34 | 2%
COc1cccc(N2CC(O)=C(c3nc4ccccc4c(=O)[nH]3)C2=N)c1 | -19% | ? | . | . | 2%
COc1ccc(OC)c(S(=O)(=O)N/N=C\c2c[nH]c3ccccc23)c1 | -16% | 11µM* | 40% | 12 | 8%
CCOC(=O)C1CCCN(C(=O)Cn2cnc3c2c(=O)n(C)c(=O)n3C)C1 (stereo unspecified) | -9% | 20% | -14% | -11 | -17%
CN(C)c1ccc(C(=O)OCc2ccccc2)cc1 | -20% | -16% | 66% | -22 | ?
Cc1c(/C=N/NC(=O)c2cccnc2)c2ccccc2n1Cc1ccccc1 | -18% | 11µM* | 14µM* | -62* | -5%
